Reference: PubChem BioAssay AID1159580 (chemical genetic matrix, 2015)
The campaign covered roughly 5,500 compounds. About 2,000 (36%) were called active. Another 18% or so got no clear call; they are omitted. Rule as the data show it: active = normalized growth mostly below about 0.91 (no sharp cut-off); inconclusive = no clear call, values can overlap the other calls; inactive = mostly above about 0.92. Some of the results follow.

Experiment: chemical genetic growth profiling, strain panel (AID 1159580);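 also: tested at 20 µM; growth read once vehicle control cultures reached saturation at 30 °C; 1 = growth at the plate median or of vehicle wells; lower values mean less growth of the strain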
Settings: growth OD

Measured: normalized growth

COc1cc(OC)c2c3c1C(=O)c1c(OC)cc(C)c4c(OC)cc(c-3c14)C(C)(C)C2=O
inactive: S. cerevisiae deletion strains, locus YAL013W, strain DEP1, stronger effect = lower value 1.02 | S. cerevisiae deletion strains, locus YBR021W, strain FUR4, stronger effect = lower value 0.993 | S. cerevisiae deletion strains, locus YBR229C, strain ROT2, stronger effect = lower value 1.02 | S. cerevisiae deletion strains, locus YCL029C, strain bik1, stronger effect = lower value 0.993 | S. cerevisiae deletion strains, locus YDL035C, strain GPR1, stronger effect = lower value 0.99 | S. cerevisiae deletion strains, locus YDL074C, strain BRE1, stronger effect = lower value 0.991 | S. cerevisiae deletion strains, locus YDL101C, strain DUN1, stronger effect = lower value 1.01 | S. cerevisiae deletion strains, locus YDL134C, strain PPH21, stronger effect = lower value 1 | S. cerevisiae deletion strains, locus YDL185W, strain tfp1, stronger effect = lower value 0.991 | S. cerevisiae deletion strains, locus YDL192W, strain arf1, stronger effect = lower value 0.988 | S. cerevisiae deletion strains, locus YDR101C, strain arx1, stronger effect = lower value 0.971 | S. cerevisiae deletion strains, locus YDR150W, strain NUM1, stronger effect = lower value 1.01 | S. cerevisiae deletion strains, locus YDR162C, strain NBP2, stronger effect = lower value 1.03 | S. cerevisiae deletion strains, locus YDR318W, strain mcm21, stronger effect = lower value 0.98 | S. cerevisiae deletion strains, locus YDR388W, stronger effect = lower value 0.989 | S. cerevisiae deletion strains, locus YDR502C, strain sam2, stronger effect = lower value 0.981 | S. cerevisiae deletion strains, locus YEL061C, strain CIN8, stronger effect = lower value 1.01 | S. cerevisiae deletion strains, locus YER110C, stronger effect = lower value 0.988 | S. cerevisiae deletion strains, locus YER155C, strain BEM2, stronger effect = lower value 1.01 | S. cerevisiae deletion strains, locus YER167W, strain BCK2, stronger effect = lower value 0.987 | S. cerevisiae deletion strains, locus YGL078C, strain dbp3, stronger effect = lower value 1 | S. cerevisiae deletion strains, locus YGL086W, strain mad1, stronger effect = lower value 0.968 | S. cerevisiae deletion strains, locus YGL248W, strain PDE1, stronger effect = lower value 1.01 | S. cerevisiae deletion strains, locus YGR078C, strain PAC10, stronger effect = lower value 1.01 | S. cerevisiae deletion strains, locus YGR135W, strain pre9, stronger effect = lower value 0.983 | S. cerevisiae deletion strains, locus YGR229C, strain SMI1, stronger effect = lower value 0.997 | S. cerevisiae deletion strains, locus YGR252W, strain gcn5, stronger effect = lower value 0.896 | S. cerevisiae deletion strains, locus YHR030C, strain SLT2, stronger effect = lower value 1.01 | S. cerevisiae deletion strains, locus YHR079C, strain IRE1 (second series), stronger effect = lower value 0.977 | S. cerevisiae deletion strains, locus YHR094C, strain hxt1, stronger effect = lower value 0.985 | S. cerevisiae deletion strains, locus YHR129C, strain ARP1, stronger effect = lower value 1.01 | S. cerevisiae deletion strains, locus YHR200W, strain rpn10, stronger effect = lower value 0.989 | S. cerevisiae deletion strains, locus YIL066C, strain RNR3, stronger effect = lower value 0.999 | S. cerevisiae deletion strains, locus YIL073C, strain SPO22, stronger effect = lower value 0.924 | S. cerevisiae deletion strains, locus YIL125W, strain kgd1, stronger effect = lower value 0.994 | S. cerevisiae deletion strains, locus YIR030C, strain dcg1, stronger effect = lower value 0.979 | S. cerevisiae deletion strains, locus YJL095W, strain BCK1, stronger effect = lower value 1.01 | S. cerevisiae deletion strains, locus YJL134W, strain LCB3, stronger effect = lower value 1 | S. cerevisiae deletion strains, locus YJL168C, strain set2, stronger effect = lower value 0.987 | S. cerevisiae deletion strains, locus YJL187C, strain SWE1 (second series), stronger effect = lower value 1.01 | S. cerevisiae deletion strains, locus YJR043C, strain POL32, stronger effect = lower value 0.993 | S. cerevisiae deletion strains, locus YJR075W, strain HOC1, stronger effect = lower value 0.988 | S. cerevisiae deletion strains, locus YKL009W, strain mrt4, stronger effect = lower value 0.979 | S. cerevisiae deletion strains, locus YKL068W, stronger effect = lower value 0.992 | S. cerevisiae deletion strains, locus YKL085W, strain MDH1 (second series), stronger effect = lower value 0.99 | S. cerevisiae deletion strains, locus YKL085W, strain MDH1, stronger effect = lower value 0.99 | S. cerevisiae deletion strains, locus YKL190W, strain CNB1, stronger effect = lower value 1 | S. cerevisiae deletion strains, locus YKR001C, strain vps1, stronger effect = lower value 0.973 | S. cerevisiae deletion strains, locus YLR039C, strain RIC1, stronger effect = lower value 1.01 | S. cerevisiae deletion strains, locus YLR058C, strain SHM2, stronger effect = lower value 1.01 | S. cerevisiae deletion strains, locus YLR102C, strain apc9, stronger effect = lower value 0.981 | S. cerevisiae deletion strains, locus YLR262C, strain YPT6, stronger effect = lower value 0.995 | S. cerevisiae deletion strains, locus YLR268W, strain sec22, stronger effect = lower value 0.973 | S. cerevisiae deletion strains, locus YLR330W, strain CHS5, stronger effect = lower value 1.02 | S. cerevisiae deletion strains, locus YLR342W, strain FKS1 (second series), stronger effect = lower value 0.967 | S. cerevisiae deletion strains, locus YLR371W, strain rom2, stronger effect = lower value 0.99 | S. cerevisiae deletion strains, locus YLR418C, strain cdc73, stronger effect = lower value 0.947 | S. cerevisiae deletion strains, locus YML016C, strain PPZ1, stronger effect = lower value 1.01 | S. cerevisiae deletion strains, locus YML032C, strain rad52, stronger effect = lower value 0.973 | S. cerevisiae deletion strains, locus YML124C, strain tub3, stronger effect = lower value 0.985 | S. cerevisiae deletion strains, locus YMR078C, strain ctf18, stronger effect = lower value 0.99 | S. cerevisiae deletion strains, locus YMR223W, strain ubp8, stronger effect = lower value 0.969 | S. cerevisiae deletion strains, locus YMR263W, strain SAP30, stronger effect = lower value 1.02 | S. cerevisiae deletion strains, locus YMR307W, strain GAS1, stronger effect = lower value 0.977 | S. cerevisiae deletion strains, locus YNL067W, strain RPL9B, stronger effect = lower value 1.01 | S. cerevisiae deletion strains, locus YNL128W, strain TEP1, stronger effect = lower value 1.02 | S. cerevisiae deletion strains, locus YNL153C, strain GIM3, stronger effect = lower value 1.02 | S. cerevisiae deletion strains, locus YNL233W, strain BNI4, stronger effect = lower value 1.01 | S. cerevisiae deletion strains, locus YNL250W, strain rad50, stronger effect = lower value 0.989 | S. cerevisiae deletion strains, locus YNL271C, strain bni1, stronger effect = lower value 0.994 | S. cerevisiae deletion strains, locus YNL298W, strain CLA4, stronger effect = lower value 0.99 | S. cerevisiae deletion strains, locus YNL307C, strain MCK1, stronger effect = lower value 0.95 | S. cerevisiae deletion strains, locus YNL322C, strain KRE1, stronger effect = lower value 1.01 | S. cerevisiae deletion strains, locus YNR052C, strain pop2, stronger effect = lower value 0.985 | S. cerevisiae deletion strains, locus YOL006C, strain TOP1, stronger effect = lower value 0.991 | S. cerevisiae deletion strains, locus YOL012C, strain htz1 1.08 | S. cerevisiae deletion strains, locus YOL147C, strain pex11, stronger effect = lower value 0.994 | S. cerevisiae deletion strains, locus YOR061W, strain CKA2, stronger effect = lower value 1 | S. cerevisiae deletion strains, locus YOR069W, strain VPS5, stronger effect = lower value 1 | S. cerevisiae deletion strains, locus YOR136W, strain idh2, stronger effect = lower value 0.987 | S. cerevisiae deletion strains, locus YOR144C, strain elg1, stronger effect = lower value 0.991 | S. cerevisiae deletion strains, locus YOR184W, strain ser1, stronger effect = lower value 0.952 | S. cerevisiae deletion strains, locus YOR316C, strain cot1, stronger effect = lower value 0.981 | S. cerevisiae deletion strains, locus YPL055C, strain LGE1, stronger effect = lower value 1.01 | S. cerevisiae deletion strains, locus YPL241C, strain CIN2, stronger effect = lower value 1.01 | S. cerevisiae deletion strains, locus YPR119W, strain clb2, stronger effect = lower value 0.988 | S. cerevisiae deletion strains, locus YPR141C, strain kar3, stronger effect = lower value 0.986 | S. cerevisiae deletion strains, locus YPR163C, strain tif3, stronger effect = lower value 0.989 | S. cerevisiae deletion strains, locus YPR167C, strain met16, stronger effect = lower value 0.981 | S. cerevisiae deletion strains, strain wtn01, stronger effect = lower value 0.95 | S. cerevisiae strains, strain wild type, stronger effect = lower value 1
